Assay results taken from PubChem BioAssay.
Calls of active or inactive are those of the source.

Experiments:
[1] = system: Wnt5a (protein binding on small-molecule microarray); test: small molecules binding Wnt5a protein – biophysical, small-molecule microarray, 635/667 nm fluorescence, primary screen (AID 1142); settings: 635 nm fluorescence, higher = more signal;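 also: fluorescence read at 667 nm with signal to noise per printed feature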
[2] = ATP-based viability of Huh7 replicon cells – cell-based, CellTiter-Glo luminescence, basal, 48 h, cytotoxicity control for HCV replication inhibitor project, primary screen (AID 1143); settings: higher = more signal, called active from +8 up or from −8 down;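 also: Huh7 hepatoma cells carrying a hepatitis C replication reporter with no stimulus; test concentration not given here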
[3] = basal CRE-LacZ reporter activity in PC12 – cell-based, unstimulated, primary screen (AID 1145); settings: no forskolin, luminescence, 4.5 h, higher = more signal, called active from +8 up or from −8 down
[4] = forskolin-driven CRE-LacZ activity in PC12 – cell-based, CRE-LacZ reporter, forskolin-stimulated, primary screen (AID 1146); settings: luminescence, 4.5 h, higher = more signal, called active from +8 up or from −8 down;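 also: PC12 cells with 6xCRE LacZ reporter stimulated by forskolin 10 µM; beta-galactosidase reporter signal reflecting CREB driven transcription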
[5] = biological target: Streptavidin (Streptomyces avidinii) (UniProt P22629); test: compounds binding control protein streptavidin – biophysical, small-molecule microarray, 635/667 nm fluorescence, artefact control for SMM compound annotation, primary screen (AID 1147); settings: higher = more signal;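 also: signal reflects streptavidin binding to arrayed compounds as a control protein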
Chain of Streptavidin (Streptomyces avidinii) (P22629 whole entry, looked up): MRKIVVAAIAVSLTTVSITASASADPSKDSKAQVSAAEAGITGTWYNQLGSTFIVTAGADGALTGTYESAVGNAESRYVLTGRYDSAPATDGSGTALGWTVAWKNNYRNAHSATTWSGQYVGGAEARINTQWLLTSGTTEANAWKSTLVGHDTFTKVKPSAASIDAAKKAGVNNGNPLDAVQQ

[6] = probe aInhba binding on compound microarray – biochemical, small-molecule microarray, 635/667 nm fluorescence, primary screen (AID 1148); settings: higher = more signal;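 also: score merges 667nm spot fluorescence with signal-to-noise for antibody binding to printed compounds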
Torsin-1A (Homo sapiens) [7] = biological target: Torsin-1A (Homo sapiens) (UniProt O14656); test: TOR1A wild-type binding on microarray – cell lysate, small-molecule microarray, lysate, 635/667 nm, primary screen (AID 1149); settings: COS7 hTOR1A-WT lysate, 635 nm fluorescence, higher = more signal
Chain of Torsin-1A (Homo sapiens) (O14656 whole entry, looked up): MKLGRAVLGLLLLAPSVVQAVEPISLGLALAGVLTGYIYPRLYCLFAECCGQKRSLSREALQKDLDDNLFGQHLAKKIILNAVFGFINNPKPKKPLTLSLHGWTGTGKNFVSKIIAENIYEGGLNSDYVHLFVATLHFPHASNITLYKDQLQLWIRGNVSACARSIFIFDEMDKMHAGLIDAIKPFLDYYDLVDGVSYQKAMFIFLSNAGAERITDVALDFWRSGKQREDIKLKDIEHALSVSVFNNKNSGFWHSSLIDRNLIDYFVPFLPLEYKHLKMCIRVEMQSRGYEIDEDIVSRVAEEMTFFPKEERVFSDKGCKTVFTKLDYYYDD

Torsin-1A (Homo sapiens) [8] = biological target: Torsin-1A (Homo sapiens) (UniProt O14656); test: torsin A mutant lysate binding on microarrays – cell lysate, small-molecule microarray, COS7 lysate, 635/667 nm fluorescence, primary screen (AID 1150); settings: COS7 hTOR1A mutant lysate, 635 nm fluorescence, higher = more signal;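 also: score pools 667 nm emission and signal to noise measuring lysate protein binding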
[9] = system: Sonic hedgehog protein (Shh); test: Sonic hedgehog microarray binding compounds – biochemical, small-molecule microarray, 635/667 nm fluorescence, primary screen (AID 1151); settings: 635 nm fluorescence, higher = more signal;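 also: Shh protein binding to compounds spotted on small-molecule microarray slides; score combines spot fluorescence intensity with signal-to-noise across triplicate slides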

SMILES	composite z-score [1]	z-score [2]	z-score [3]	z-score [4]	composite z-score [5]	composite z-score [6]	composite z-score (Torsin-1A (Homo sapiens) [7])	composite z-score (Torsin-1A (Homo sapiens) [8])	composite z-score [9]
O=C1O[C@@H](c2ccccc2)[C@@H](c2ccccc2)N2[C@@H](c3ccccc3OCCO)[C@]3(C(=O)Nc4ccc(C#CC5=CCCCC5)cc43)[C@@H](C(=O)O)[C@H]12	0.26	-4.37 (inactive)	0.245 (inactive)	13.7 (active)	0.841	-0.0006	0.13	0.261	0.195
CC(C)[Si]1(C(C)C)OCc2cc(C3CC3)nc(-c3ccccc3)c21	-0.125	-1.63 (inactive)	0.339 (inactive)	-1.08 (inactive)	-0.0842	-0.108	0.188	0.127	0.545
CN1C2C=C(c3ccc(CO)cc3)C(C3C(=O)N(C(N)=O)C(=O)C32)C1c1cccs1 (stereo unspecified)	-0.25	-0.975 (inactive)	2.09 (inactive)	-1.5 (inactive)	-0.487	-0.0791	0.0899	0.782	1.4
CC(C)(C)OC(=O)CC[C@]1(C(=O)NCCN2CCOCC2)N=C(c2ccc(OCCCO)cc2)O[C@H]1c1ccccc1CN=[N+]=[N-]	0.358	-1.11 (inactive)	1.57 (inactive)	-1.79 (inactive)	0.225	0.0386	0.474	1.06	-0.577
CCOC(=O)C[C@H]1[C@H](OC(=O)Cc2ccc3c(c2)OCO3)[C@@H](NC(=O)CC(C)C)c2cc(OCCCO)ccc2N1C(=O)c1ccccc1	0.416	-0.957 (inactive)	0.162 (inactive)	-1.48 (inactive)	-0.195	0.126	-0.155	0.287	0.526
CO[C@@H]1COC(=O)CC=C[C@H](C)COC(=O)[C@H](Cc2ccccc2)NC(=O)CC=C[C@H]1C	-0.108	-0.87 (inactive)	-0.202 (inactive)	-1.63 (inactive)	-0.457	-0.438	1.46	0.793	1.73
Cc1ccc(S(=O)(=O)c2cc3oc2CC[C@@H](CO)NC(=O)N(C)Cc2cn(nn2)C[C@H](Cc2ccccc2)NC3=O)cc1	-0.0319	-0.0124 (inactive)	-0.332 (inactive)	-0.58 (inactive)	-0.183	-0.0335	0.285	0.501	0.0007
CO[C@H]1O[C@H](CO)[C@@H](OC(=O)Nc2ccc(Oc3ccccc3)cc2)[C@H](OC(=O)Nc2ccccc2-c2ccccc2)[C@H]1OC(=O)Nc1ccccc1-c1ccccc1	0.595	-6.08 (inactive)	-0.0017 (inactive)	-1.31 (inactive)	1.25	0.268	0.445	0.517	1.24
C[C@H]1COC(=O)[C@@H]2CCCN2C(=O)[C@@H](C)COC(=O)[C@@H]2CCCN2C1=O	0.0246	-0.0001 (inactive)	0.613 (inactive)	-0.881 (inactive)	-0.269	0.0086	-0.213	0.25	0.355
CSCC[C@@H]1NC(=O)CC=C[C@@H](C)COC(=O)[C@H](CCSC)NC(=O)CC=C[C@@H](C)COC1=O	0.119	-3.38 (inactive)	-0.389 (inactive)	-0.837 (inactive)	-0.563	-0.146	0.138	0.291	0.493
CO[C@H]1COC(=O)CC=C[C@H](C)[C@@H](OC)COC(=O)[C@H](Cc2ccccc2)NC(=O)CC=C[C@@H]1C	-0.359	-0.89 (inactive)	0.248 (inactive)	-0.802 (inactive)	-0.234	-0.408	0.45	0.593	2.05
Cc1ccc(N2C(=O)c3ccccc3[C@](C)(C(=O)O)[C@@H]2c2ccc(CO)cc2)nc1	-0.56	-0.718 (inactive)	-0.852 (inactive)	-0.942 (inactive)	-0.519	-0.267	1.11	-0.144	-0.751
CCCC/C=C/[C@H]([C@@H](O)Cc1ccccc1)N(CC#Cc1ccccc1)Cc1ccccc1Br	-0.238	-0.677 (inactive)	-0.0534 (inactive)	-0.967 (inactive)	-0.951	-0.302	-0.335	-0.242	-1.29
CCOC(=O)C[C@H]1[C@H](OC(=O)c2ccccc2-c2ccccc2)[C@@H](NC(=O)C2CCCCC2)c2cc(OCCCO)ccc2N1C(=O)c1ccccc1	0.364	-0.781 (inactive)	10.2 (active)	-0.278 (inactive)	0.0739	0.0131	0.128	0.197	1.1
Cc1ccc(S(=O)(=O)N[C@H]2COC(=O)CC=C[C@H](C)COC(=O)N[C@@H](C)C(=O)CC=C[C@@H]2C)cc1	0.177	-1.67 (inactive)	1.6 (inactive)	-0.933 (inactive)	-0.184	-0.142	0.771	0.555	1.01
COC(=O)C1=C(C)N(Cc2ccccc2)c2c(C(=O)OC)c(C(=O)OC)c(C(=O)OC)c(=O)n2[C@@H]1c1ccccc1	0.191	-0.233 (inactive)	4.26 (inactive)	-1.23 (inactive)	0.125	0.0503	0.285	0.505	0.426
CCCC[C@H]1OB(O)C[C@H]2C1=C(COC)C[C@H]1C(=O)N(Cc3ccccc3)C(=O)[C@H]12	0.192	-0.273 (inactive)	0.307 (inactive)	-1.76 (inactive)	-0.098	0.124	-0.0377	0.37	0.329
CO[C@H]1COC(=O)[C@H](C)NC(=O)CC=C[C@@H](C)[C@H](NS(=O)(=O)c2ccc(C)cc2)COC(=O)CC=C[C@@H]1C	-0.0879	-0.831 (inactive)	0.429 (inactive)	-1.27 (inactive)	-0.052	-0.123	0.961	0.0627	1.38
CO[C@@H]1COC(=O)[C@@H]2CCCN2C(=O)CC=C[C@@H](C)[C@H](OC)COC(=O)[C@@H]2CCCN2C(=O)CC=C[C@H]1C	-0.137	-0.381 (inactive)	-0.292 (inactive)	-0.559 (inactive)	-0.613	-0.179	0.985	0.306	2.1
CC(C)CNC(=O)[C@@]1(C)c2ccccc2C(=O)N(Cc2ccc(OC(F)(F)F)cc2)[C@H]1c1ccc(CO)cc1	0.12	-1.65 (inactive)	0.0279 (inactive)	-0.569 (inactive)	-1.12	-0.128	-0.0233	0.316	-0.406
C=C(/C(=C/C[C@@H](OC(=O)c1ccncc1)c1ccc(CO)o1)c1cnc2ccccc2c1)C(C)C	0.117	-1.35 (inactive)	2.21 (inactive)	-0.42 (inactive)	1.72	0.0464	0.165	0.475	1.15
O=C1c2ccccc2[C@](Cc2ccccc2I)(C(=O)NCC(F)(F)F)[C@H](c2ccc(CO)cc2)N1Cc1ccccc1C(F)(F)F	0.12	-0.254 (inactive)	-0.438 (inactive)	-0.112 (inactive)	0.59	-0.268	0.305	0.245	0.137
C=CC[C@]1(C(=O)O)N=C(c2ccc(OCCCO)cc2)O[C@H]1c1ccccc1	-0.0903	-0.551 (inactive)	1.38 (inactive)	-1.04 (inactive)	0.0596	-0.0471	-0.753	-0.0649	-0.712
CO[C@@H]1COC(=O)[C@H](COCc2ccccc2)NC(=O)CC=C[C@@H](C)[C@H](OC)COC(=O)[C@H](COCc2ccccc2)NC(=O)CC=C[C@H]1C	0.0648	-0.853 (inactive)	0.336 (inactive)	-0.401 (inactive)	-0.405	-0.2	0.692	0.209	0.839
COc1cc([C@@H]2N[C@H](C(=O)O)Cc3c2[nH]c2ccccc32)cc(OC)c1OC	0.102	-1.81 (inactive)	0.108 (inactive)	-1.69 (inactive)	0.0855	-0.0102	0.257	0.285	0.342
C=CC[C@]1(C(N)=O)N=C(c2ccc(OCCCO)cc2)O[C@H]1c1ccccc1CN=[N+]=[N-]	0.151	-4.28 (inactive)	1.54 (inactive)	-1.31 (inactive)	1.42	-0.0093	1.69	0.96	-0.373
COCCOC(=O)N1C(=O)[C@@]2(c3ccccc31)[C@H](C(=O)N1CCc3cc(OC)c(OC)cc3C1)[C@H]1C(=O)O[C@H](c3ccccc3)[C@H](c3ccccc3)N1[C@@H]2c1ccccc1OCCO	0.0374	-3.27 (inactive)	-0.183 (inactive)	-1.12 (inactive)	0.686	0.0228	0.435	0.243	1.38
CCCNC(=O)[C@@H]1c2ccccc2C(=O)N(Cc2cc(F)cc(C(F)(F)F)c2)[C@H]1c1ccc(CO)cc1	0.411	-2.08 (inactive)	-0.529 (inactive)	-1.53 (inactive)	0.568	0.157	0.528	0.457	1.93
CC/C=C/C(=O)N(C[C@@H]1CCCO1)[C@@H]1CC(C(=O)NCCO)=C[C@H](Oc2c(I)cc(CO)cc2OC)[C@H]1O	-0.0308	-1.97 (inactive)	0.858 (inactive)	-2.41 (inactive)	-0.0512	-0.128	0.553	0.267	0.239
